# Measured values taken from PubChem BioAssay (NCATS).
# Values without a mark were called inactive. Inconclusive results are not listed. Where a call stands in place of a potency, no number is given. Active and inactive are the calls of the source. Unless noted, the call rests on the fitted dose curve; in most records, active means well fitted curve in the direction sought with a large enough effect; inconclusive means small, poorly fitted or top-dose-only effect, or another doubt; inactive means no such curve, though single readings can be large; an effect the other way counts as inactive or inconclusive.
# Legend:
# [1] = NS1 protein of Zika virus - qHTS assay to identify small molecule inhibitors in human HEK 293 cells (AID 1347053); further: series mostly up to about 46 µM; nearly all actives have a fitted effect of over 55% in size
# In short: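 Readout was TR-FRET using paired anti-NS1 antibodies after 24 h infection of HEK 293 cells with ZIKV MR766 (MOI = 0.5). Compound preceded virus by 1 h; reduced signal reflects lower NS1 expression.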
# [2] = qHTS of pediatric cancer cell lines to identify multiple opportunities for drug repurposing: Primary screen for TC32 cells (AID 1347089); further: nearly all actives have a fitted effect of over 60% in size; further: potency means the concentration at half of the fitted maximal effect
# In short: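 A viability screen of TC32 cells was run over 48 h, with primary MIPE doses spanning 0.78 nM–46 µM and NPC doses 0.59 nM–46 µM. ATP luminescence (CellTiter-Glo) served as the read-out.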
# [3] = qHTS of pediatric cancer cell lines to identify multiple opportunities for drug repurposing: Primary screen for DAOY cells (AID 1347090); further: series mostly up to about 46 µM; nearly all actives have a fitted effect of over 55% in size
# In short: (§1)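 Eight- or eleven-point concentration series, 48 h treatment at 37 degrees C in growth media; readout CellTiter-Glo luminescence. Potency and efficacy were taken from the concentration-response curves.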
# [4] = qHTS of pediatric cancer cell lines to identify multiple opportunities for drug repurposing: Primary screen for SJ-GBM2 cells (AID 1347091); further: potency means the concentration at half of the fitted maximal effect
# In short: as §1
# [5] = qHTS of pediatric cancer cell lines to identify multiple opportunities for drug repurposing: Primary screen for A673 cells (AID 1347092); further: nearly all actives have a fitted effect of over 45% in size; further: potency means the concentration at half of the fitted maximal effect
# In short: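 Titration-based qHTS on A673 cells: MIPE compounds spanned 11 points (0.78 nM to 46 µM final), NPC compounds 8 points (0.59 nM to 46 µM final). Viability after 48 h was measured by ATP luminescence.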
# [6] = molecular target: T1, Tyrosine-protein phosphatase non-receptor type substrate 1 (Homo sapiens) + Leukocyte surface antigen CD47 (Homo sapiens) (UniProt P78324+Q08722); experiment: CD47-SIRPalpha protein protein interaction - HTRF assay qHTS validation (AID 1347058; active means well fitted curve in the direction sought with a large enough effect in the signal ratio, not every such curve was filed as active; the % refers to the signal ratio; further: series mostly up to about 38 µM)
# T1 sequence (P78324 whole entry, looked up, the tested form may be a part): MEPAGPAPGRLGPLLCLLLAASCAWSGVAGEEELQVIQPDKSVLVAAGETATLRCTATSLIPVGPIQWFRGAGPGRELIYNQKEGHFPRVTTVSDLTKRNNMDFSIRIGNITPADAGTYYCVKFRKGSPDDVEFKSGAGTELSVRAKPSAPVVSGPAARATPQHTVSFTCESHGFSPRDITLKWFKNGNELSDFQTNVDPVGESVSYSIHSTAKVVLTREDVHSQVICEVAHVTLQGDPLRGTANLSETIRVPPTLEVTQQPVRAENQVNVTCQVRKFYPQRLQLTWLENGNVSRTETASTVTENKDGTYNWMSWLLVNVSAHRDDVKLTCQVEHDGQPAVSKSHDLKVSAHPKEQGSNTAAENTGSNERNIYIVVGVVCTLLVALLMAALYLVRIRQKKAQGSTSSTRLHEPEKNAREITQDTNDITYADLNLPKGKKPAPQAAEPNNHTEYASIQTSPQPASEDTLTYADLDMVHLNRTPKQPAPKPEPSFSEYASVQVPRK
# T1 sequence (Q08722 whole entry, looked up, the tested form may be a part): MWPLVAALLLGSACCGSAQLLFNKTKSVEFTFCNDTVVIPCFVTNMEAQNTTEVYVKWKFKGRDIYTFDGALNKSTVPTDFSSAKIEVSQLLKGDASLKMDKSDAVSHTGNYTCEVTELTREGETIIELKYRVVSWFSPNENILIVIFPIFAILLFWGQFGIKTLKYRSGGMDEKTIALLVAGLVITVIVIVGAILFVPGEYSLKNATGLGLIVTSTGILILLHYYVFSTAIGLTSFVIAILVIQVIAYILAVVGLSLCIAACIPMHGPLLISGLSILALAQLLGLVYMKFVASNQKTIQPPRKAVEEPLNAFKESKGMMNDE
# In short: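 Soluble extracellular domains (6His-CD47, Avi-tag-biotinylated SIRPalpha) in PBS pH 7.4 with 0.05% IGEPAL CA-630. Compounds were preincubated 30 min at RT with CD47 and anti-His-Eu, then SIRPalpha and SAV-XL665 were added. TR-FRET 665/615 ratio.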
# [7] = molecular target: Parathyroid hormone/parathyroid hormone-related peptide receptor (Homo sapiens) (UniProt Q03431); experiment: qHTS for PTHR1 Agonists: Optimization Screen against the NCGC LOPAC library (AID 1347079);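 further: GloSensor cAMP luminescence in HEK-293 GP2 cells expressing human PTHR1 with IBMX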
# Chain of Parathyroid hormone/parathyroid hormone-related peptide receptor (Homo sapiens) (Q03431 whole entry, looked up): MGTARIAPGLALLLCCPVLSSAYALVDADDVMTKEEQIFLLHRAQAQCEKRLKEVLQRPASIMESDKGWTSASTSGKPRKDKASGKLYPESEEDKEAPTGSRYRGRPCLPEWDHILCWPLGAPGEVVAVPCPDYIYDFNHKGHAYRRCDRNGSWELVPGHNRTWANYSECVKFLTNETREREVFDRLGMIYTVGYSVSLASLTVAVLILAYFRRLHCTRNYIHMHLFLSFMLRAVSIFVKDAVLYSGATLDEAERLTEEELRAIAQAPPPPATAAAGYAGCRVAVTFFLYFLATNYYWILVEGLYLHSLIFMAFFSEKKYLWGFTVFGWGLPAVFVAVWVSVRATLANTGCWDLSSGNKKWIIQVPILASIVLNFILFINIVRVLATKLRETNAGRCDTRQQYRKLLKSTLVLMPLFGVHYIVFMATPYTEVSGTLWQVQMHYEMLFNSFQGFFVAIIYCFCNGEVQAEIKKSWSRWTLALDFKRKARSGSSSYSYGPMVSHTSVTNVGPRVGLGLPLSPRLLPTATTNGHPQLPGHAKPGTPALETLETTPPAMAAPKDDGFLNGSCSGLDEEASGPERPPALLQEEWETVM
# In short: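 Signal increase flags agonism. GP2 cells, derived from HEK-293, express human PTHR1 and a GloSensor cAMP construct.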
# [8] = molecular target: T1, Tyrosine-protein phosphatase non-receptor type substrate 1 (Homo sapiens) + Leukocyte surface antigen CD47 (Homo sapiens); experiment: CD47-SIRPalpha protein protein interaction - Alpha assay qHTS validation (AID 1347059);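 further: bead proximity luminescence from CD47 binding SIRPalpha after compound preincubation with SIRPalpha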
# In short: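 In PBS (pH 7.4) with 0.05% IGEPAL CA-630, compound is preincubated with biotin-Avi-SIRPalpha ectodomain before His-CD47 ectodomain and affinity beads are added. Light-protected room-temperature incubations; AlphaScreen readout.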
compound,measurement,setting,value
CCCCCCCCCCCCOS(=O)(=O)O,Potency,[1],inactive
same,Potency,[2],inactive
same,Potency,[3],inactive
same,Potency,[4],inactive
same,Potency,[5],inactive
CN(N=O)C(=O)N[C@@H]1[C@@H](O)[C@H](O)[C@@H](CO)O[C@@H]1O,Potency,[1],inactive
same,Potency,[2],inactive
same,Potency,[3],inactive
same,Potency,[4],inactive
same,Potency,[5],inactive
CCC(=O)c1ccc(O)cc1,Potency,[1],inactive
same,Potency,[2],inactive
same,Potency,[3],inactive
same,Potency,[4],inactive
same,Potency,[5],inactive
CC1CC(OC(=O)C(O)c2ccccc2)CC(C)(C)N1C (stereo not drawn),Potency,[1],inactive
same,Potency,[2],inactive
same,Potency,[3],inactive
same,Potency,[4],inactive
same,Potency,[5],inactive
Cc1ccc(C(C)C)cc2c(C)ccc1-2,Potency,[1],inactive
same,Potency,[2],inactive
same,Potency,[3],inactive
same,Potency,[4],inactive
same,Potency,[5],inactive
CC(C)(C)C(=O)C(Oc1ccc(Cl)cc1)n1ccnc1 (stereo not drawn),Potency,[1],inactive
same,Potency,[2],inactive
same,Potency,[3],inactive
same,Potency,[4],inactive
same,Potency,[5],inactive
NCC(=O)CCC(=O)O,Potency,[1],inactive
same,Potency,[2],inactive
same,Potency,[3],inactive
same,Potency,[4],inactive
same,Potency,[5],inactive
OC[C@H]1O[C@@H](O[C@@H]2[C@@H](CO)O[C@](O)(CO)[C@H]2O)[C@H](O)[C@@H](O)[C@H]1O,Potency,[1],inactive
same,Potency,[2],inactive
same,Potency,[3],inactive
same,Potency,[4],inactive
same,Potency,[5],inactive
O=C(O)COc1nn(Cc2ccccc2)c2ccccc12,Potency,[1],inactive
same,Potency,[2],inactive
same,Potency,[3],inactive
same,Potency,[4],inactive
same,Potency,[5],inactive
CC1(C)S[C@@H]2[C@H](NC(=O)Cc3ccccc3)C(=O)N2[C@H]1C(=O)O (tested in a mixture with another compound),Potency,[1],inactive
same,Potency,[2],inactive
same,Potency,[3],inactive
same,Potency,[4],inactive
same,Potency,[5],inactive
O=c1[nH]c(=O)c2[nH]c(=O)[nH]c2[nH]1,"activity change, negative = inhibition",[1],-8.7% [at 9.2 µM]
same,"activity change, negative = cytotoxic",[2],-9.56% [at 9.17 µM]
same,"activity change, negative = cytotoxic",[3],-3.8% [at 9.22 µM]
same,"activity change, negative = cytotoxic",[4],1.34% [at 9.22 µM]
same,"activity change, negative = cytotoxic",[5],-14.8% [at 9.22 µM]
O=C(O)[C@@H]1CSCN1,Potency,[1],inactive
same,Potency,[2],inactive
same,Potency,[3],inactive
same,Potency,[4],inactive
same,Potency,[5],inactive
NC(=O)NC(=O)Cc1ccccc1,Potency,[1],inactive
same,Potency,[2],inactive
same,Potency,[3],inactive
same,Potency,[4],inactive
same,Potency,[5],inactive
Cn1cc[nH]c1=S,Potency,[1],inactive
same,Potency,[2],inactive
same,Potency,[3],inactive
same,Potency,[4],inactive
same,Potency,[5],inactive
O=c1[nH]cnc2c1ncn2[C@@H]1O[C@H](CO)[C@@H](O)[C@H]1O,Potency,[1],inactive
same,Potency,[2],inactive
same,Potency,[3],inactive
same,Potency,[5],inactive
CSc1ccc2c(c1)C(N1CCN(C)CC1)Cc1ccccc1S2 (stereo not drawn),outcome,[6],inactive
same,Potency,[7],inactive
same,Potency,[3],inactive
CCN(CC)CCNC(=O)c1c(C)[nH]c(/C=C2\C(=O)Nc3ccc(F)cc32)c1C,Potency,[2],8.36 µM (active)
same,Potency,[4],11.9 µM (active)
same,Potency,[5],10.6 µM (active)
O=C(O)c1ccccc1-c1ccc(C(F)(F)F)cc1,Potency,[1],inactive
same,Potency,[2],inactive
same,Potency,[3],inactive
same,Potency,[4],inactive
same,Potency,[5],inactive
NC(=O)NNc1ccccc1,Potency,[1],inactive
same,Potency,[2],inactive
same,Potency,[3],inactive
same,Potency,[4],inactive
same,Potency,[5],inactive
CCN(CC)CCSC(=O)C(c1ccccc1)c1ccccc1,Potency,[1],inactive
same,Potency,[2],inactive
same,Potency,[3],inactive
same,Potency,[5],21.1 µM (active)
Nc1nc2c(ncn2CCC(CO)CO)c(=O)[nH]1,Potency,[1],inactive
same,Potency,[2],inactive
same,Potency,[3],inactive
same,Potency,[4],inactive
same,Potency,[5],inactive
Nc1ccc(S(=O)(=O)Nc2ccccc2)cc1,Potency,[1],inactive
same,Potency,[2],inactive
same,Potency,[3],inactive
same,Potency,[4],inactive
same,Potency,[5],inactive
NC(=O)c1ncn([C@@H]2O[C@H](CO)[C@@H](O)[C@H]2O)c1N,Potency,[1],inactive
same,Potency,[2],inactive
same,Potency,[3],inactive
same,Potency,[4],inactive
same,Potency,[5],inactive
CN1CCN(C2Cc3ccccc3Sc3ccc(Cl)cc32)CC1 (stereo not drawn),outcome,[8],inactive
same,Potency,[7],inactive
same,Potency,[2],inactive
CCCc1c(OCCCCc2nn[nH]n2)ccc(C(C)=O)c1O,Potency,[1],inactive
same,Potency,[2],inactive
same,Potency,[3],inactive
same,Potency,[4],inactive
same,Potency,[5],inactive
CC(=O)Oc1ccc(C2(c3ccc(OC(C)=O)cc3)C(=O)Nc3ccccc32)cc1,Potency,[1],inactive
same,Potency,[2],inactive
same,Potency,[3],inactive
same,Potency,[4],inactive
same,Potency,[5],inactive
Cc1cc(O)cc2c1O[C@](C)(CCC[C@H](C)CCC[C@H](C)CCCC(C)C)CC2,Potency,[1],inactive
same,Potency,[2],inactive
same,Potency,[3],inactive
same,Potency,[4],inactive
same,Potency,[5],inactive
Cc1cc2nc3c(=O)[nH]c(=O)nc-3n(C[C@H](O)[C@H](O)[C@H](O)CO)c2cc1C,Potency,[1],inactive
same,Potency,[2],inactive
same,Potency,[3],inactive
same,Potency,[4],inactive
same,Potency,[5],inactive
CCCOC(=O)c1ccccc1,Potency,[1],inactive
same,Potency,[2],inactive
same,Potency,[3],inactive
same,Potency,[4],inactive
same,Potency,[5],inactive
CCn1cc(C(=O)O)c(=O)c2cnc(N3CCNCC3)nc21,Potency,[1],inactive
same,Potency,[2],inactive
same,Potency,[3],inactive
same,Potency,[4],inactive
same,Potency,[5],inactive
Cc1cccc(Nc2cc(Cl)nc(SCC(=O)O)n2)c1C,Potency,[1],inactive
same,Potency,[2],inactive
same,Potency,[3],inactive
same,Potency,[4],inactive
same,Potency,[5],inactive
c1ccc(CN(CC2=NCCN2)c2ccccc2)cc1,Potency,[1],inactive
same,Potency,[2],inactive
same,Potency,[3],inactive
same,Potency,[4],inactive
same,Potency,[5],inactive
C[C@]12CC[C@@H]3c4ccc(O)cc4CC[C@H]3[C@@H]1CC[C@@H]2OC(=O)CCC1CCCC1,Potency,[1],inactive
same,Potency,[2],inactive
same,Potency,[5],inactive
CC[N+](CC)(CC)CCOc1ccc(/C=C/c2ccccc2)cc1,Potency,[1],inactive
same,Potency,[2],21 µM (active)
same,Potency,[5],2.66 µM (active)
CC(=O)CCC(=O)O,Potency,[1],inactive
same,Potency,[2],inactive
same,Potency,[3],inactive
same,Potency,[4],inactive
same,Potency,[5],inactive
Cn1c(=O)c2c(ncn2CC2OCCO2)n(C)c1=O,Potency,[1],inactive
same,Potency,[2],inactive
same,Potency,[3],inactive
same,Potency,[4],inactive
same,Potency,[5],inactive
CC(=O)O[C@@]12CO[C@@H]1C[C@H](O)[C@@]1(C)C(=O)[C@H](O)C3=C(C)[C@@H](OC(=O)[C@H](O)[C@@H](NC(=O)OC(C)(C)C)c4ccccc4)C[C@@](O)([C@@H](OC(=O)c4ccccc4)[C@H]21)C3(C)C,Potency,[1],inactive
same,Potency,[2],0.0026 µM (active)
same,Potency,[5],0.001 µM (active)
COc1ccc2cc1Oc1ccc(cc1)C[C@H]1c3c(cc4c(c3Oc3cc5c(cc3OC)CCN(C)[C@@H]5C2)OCO4)CCN1C,Potency,[3],inactive
same,Potency,[5],13.3 µM (active)
COc1ccc2[nH]c(S(=O)Cc3ncc(C)c(OC)c3C)nc2n1 (stereo not drawn),Potency,[1],inactive
same,Potency,[2],inactive
same,Potency,[3],inactive
same,Potency,[4],inactive
same,Potency,[5],inactive
CCN(CC)C(=O)Nc1ccc(OCC(O)CNC(C)(C)C)c(C(C)=O)c1 (stereo not drawn),Potency,[1],inactive
same,Potency,[2],inactive
same,Potency,[3],inactive
same,Potency,[4],inactive
same,Potency,[5],inactive
O=c1cc[nH]c(=S)[nH]1,Potency,[1],inactive
same,Potency,[2],inactive
same,Potency,[3],inactive
same,Potency,[4],inactive
same,Potency,[5],0.001 µM (active)
COc1cc2[nH]c(=O)[nH]c(=O)c2cc1OC,Potency,[1],inactive
same,Potency,[2],inactive
same,Potency,[3],inactive
same,Potency,[4],inactive
same,Potency,[5],inactive
CC(C)(C)C(=O)NCCCC(=O)O,Potency,[1],inactive
same,Potency,[2],inactive
same,Potency,[3],inactive
same,Potency,[4],inactive
same,Potency,[5],inactive
CC(O)COc1ccccc1 (stereo not drawn),Potency,[1],inactive
same,Potency,[2],inactive
same,Potency,[4],inactive
same,Potency,[5],inactive
CCN(CC)CCNC(C(=O)OCCC(C)C)c1ccccc1 (stereo not drawn),Potency,[1],inactive
same,Potency,[2],inactive
same,Potency,[3],inactive
same,Potency,[4],inactive
same,Potency,[5],inactive
[Cl][In]([Cl])[Cl],Potency,[1],inactive
same,Potency,[3],inactive
same,Potency,[4],inactive
O=C(O)Cc1sc(-c2ccccc2)nc1-c1ccc(Cl)cc1,Potency,[1],inactive
same,Potency,[2],inactive
same,Potency,[4],inactive
same,Potency,[5],inactive
CN1[C@@H]2CC(OC(=O)[C@H](CO)c3ccccc3)C[C@H]1[C@@H]1O[C@@H]12 (stereo partly drawn),Potency,[1],inactive
same,Potency,[2],inactive
same,Potency,[4],inactive
same,Potency,[5],inactive
